Test results taken from the supplement of paper PMC9262897, “Low-cost anti-mycobacterial drug discovery using engineered E. coli” (Nature Communications, 2022).
Structures can show the parent of a compound that is named as a salt. ± gives the standard deviation of the averaged measurements.

System: E. coli TESEC Mtb Alr
Test: growth (OD600 after 10 h); higher = more growth (less inhibition)
Details: compound 0.1 mM
Method: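 TESEC Mtb Alr E. coli, or the Alr+ wild-type control, in 384-well plates with Prestwick library compounds at 0.1 mM and 1% DMSO, across arabinose induction levels of 1E3 to 1E7 nM. Growth is read as OD600 after 10 h at 37 °C in triplicate biological replicates.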

[1] = arabinose 1000 nM, raw OD600 reference: median of DMSO wells 0.294, cell-free background 0.041
[2] = arabinose 10000 nM, raw OD600 reference: median of DMSO wells 0.264, cell-free background 0.041
[3] = arabinose 100000 nM, raw OD600 reference: median of DMSO wells 0.201, cell-free background 0.041
[4] = arabinose 1000000 nM, raw OD600 reference: median of DMSO wells 0.193, cell-free background 0.041
[5] = arabinose 10000000 nM, raw OD600 reference: median of DMSO wells 0.146, cell-free background 0.041

SMILES | growth [1] | growth [2] | growth [3] | growth [4] | growth [5]
Cc1nc(=O)c2cc(CN(C)c3ccc(C(=O)N[C@@H](CCC(=O)O)C(=O)O)s3)ccc2[nH]1 [Raltitrexed] | 0.259 ± 0.0086 | 0.358 ± 0.013 | 0.171 ± 0.02 | 0.173 ± 0.0097 | 0.162 ± 0.0053
CN(Cc1cnc2nc(N)nc(N)c2n1)c1ccc(C(=O)N[C@@H](CCC(=O)O)C(=O)O)cc1 [Methotrexate] | 0.285 ± 0.011 | 0.244 ± 0.013 | 0.195 ± 0.011 | 0.155 ± 0.0048 | 0.144 ± 0.002
CC(C)(C)NC[C@@H](O)COc1cccc2c1CCCC2=O [(+) -Levobunolol hydrochloride] | 0.291 ± 0.0069 | 0.267 ± 0.007 | 0.18 ± 0.0047 | 0.182 ± 0.0049 | 0.136 ± 0.003
CCN1CCN(C(=O)N[C@@H](C(=O)N[C@@H]2C(=O)N3C(C(=O)O)=C(CSc4nnnn4C)CS[C@H]23)c2ccc(O)cc2)C(=O)C1=O [Cefoperazone dihydrate] | 0.321 ± 0.0082 | 0.221 ± 0.0032 | 0.3 ± 0.0043 | 0.182 ± 0.0037 | 0.1843 ± 0.0004
COc1cc(C)nc(-n2nc(C)cc2OC)n1 [Epirizole] | 0.263 ± 0.012 | 0.249 ± 0.0083 | 0.178 ± 0.019 | 0.18 ± 0.0057 | 0.139 ± 0.005
CCCOc1cc(N)ccc1C(=O)OCCN(CC)CC [Propoxycaine hydrochloride] | 0.289 ± 0.0076 | 0.274 ± 0.01 | 0.199 ± 0.034 | 0.22 ± 0.011 | 0.138 ± 0.0039
Clc1ccc(C(Cn2ccnc2)OCc2csc3c(Cl)cccc23)c(Cl)c1 (stereo not given) [Sertaconazole nitrate] | 0.0558 ± 0.0094 | 0.07 ± 0.0042 | 0.057 ± 0.0028 | 0.06457 ± 0.00042 | 0.0588 ± 0.0084
CN(C)CCCO[C@@H]1[C@H]2OC(C)(C)O[C@H]2O[C@@H]1[C@H](O)CO [Amiprilose hydrochloride] | 0.304 ± 0.024 | 0.262 ± 0.0085 | 0.196 ± 0.0086 | 0.185 ± 0.0074 | 0.137 ± 0.003
